# Shown are actives, neighbours in structure and some others; about 6.7% of the full set was active somewhere.
# C diff growth: C. difficile growth inhibition; Clostridium difficile clinical isolate growth, OD600, 24 h; hits give low values; growth activity, negative = inhibition, % at 16 µg/mL (by protocol); 86,000 compounds, 0.25% hits;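 active = mean growth activity at or below -80% and every replicate also at or below -80%; inconclusive = mean at or below -80% but some replicate above -80%; inactive = mean growth activity above -80%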;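 note: 0% = DMSO wells and -100% = levofloxacin 16 µg/mL wells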
# Pf Dd2 inh: blocks growth of Plasmodium falciparum Dd2 parasites | P. falciparum Dd2 growth, SYBR Green, 72 h; hits give low values | activity change, % at 10 µM | 94,000 compounds, 2.3% hits; in the data active = activity change below about -80%; inconclusive = no clear call, values can overlap the other calls
# T cruzi growth-1: blocks T. cruzi growth in NIH3T3 culture | T. cruzi beta-gal in NIH3T3, GalScreen luminescence, 90 h | inhibition, % at 8.34 µM | 77,000 compounds, 5.9% hits;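 active = mean inhibition above about 93%, with at least 55% of replicates each passing it, limit read from the data, passing the limit was not always enough; inconclusive = only one of those two conditions holds; inactive = neither condition holds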
# T cruzi growth-2: blocks T. cruzi growth in NIH3T3 host cells | AID 651739 | inhibition, % at 8.35 µM | 5,600 compounds, 72% hits | shares compounds with T cruzi growth-1 | T. cruzi beta-gal in NIH3T3, GalScreen luminescence, 90 h;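 active = mean replicate inhibition above about 95% and at least 55% of replicates individually reaching it, limit read from the data; inconclusive = only one of the two criteria is met; inactive = neither criterion is met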
# T cruzi growth-3: blocks T. cruzi growth in NIH3T3 host cells | 5,600 compounds, 21% hits | AID 651740 | inhibition, % at 2.09 µM | shares compounds with T cruzi growth-1 | T. cruzi beta-gal in NIH3T3, GalScreen luminescence, 90 h;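 active = mean inhibition above about 95%, with at least 55% of replicates also reaching it, limit read from the data; inconclusive = meets just one of the two conditions; inactive = meets neither condition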;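 note: plate controls were neutral control median for no effect and positive control median for full effect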
# NIH3T3 tox: kills mouse NIH/3T3 fibroblasts; 5,600 compounds, 14% hits; shares compounds with T cruzi growth-1; cytotoxicity (signal decrease), % at 8.35 µM; NIH/3T3 viability, CellTiter-Glo ATP luminescence, 90 h;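 active = mean signal decrease across replicates above about 35% based on untreated-well scatter, with enough replicates individually passing, limit read from the data; inconclusive = no rule stated though some were filed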;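 note: 0% = median of neutral control wells and 100% = median of positive control wells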
# 3T3 cytotox 2: cytotoxicity in mouse NIH/3T3 fibroblasts. shares compounds with T cruzi growth-1. NIH/3T3 viability, CellTiter-Glo ATP luminescence, 90 h. inhibition, % at 24.9 µM. 5,600 compounds, 56% hits;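 active = mean loss of cell viability signal at or above a set limit, and enough replicates individually reaching it; inconclusive = meets only the mean limit or only the replicate share; inactive = meets neither condition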;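 note: 0% = median of neutral control wells and 100% = median of positive control wells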
# An asterisk follows results filed as active; ? = inconclusive; nt = no result given.
SMILES,C diff growth,Pf Dd2 inh,T cruzi growth-1,T cruzi growth-2,T cruzi growth-3,NIH3T3 tox,3T3 cytotox 2
C[C@@H]1CN([C@@H](C)CO)C(=O)c2c(c3ccccc3n2C)-c2ccccc2CO[C@@H]1CN(C)CC1CCCCC1,41.0,-54.9,nt,nt,nt,nt,nt
C[C@H](CO)N1C[C@H](C)[C@H](CN(C)C(=O)C2CCC2)Oc2ncc(C#CC3(O)CCCC3)cc2C1=O,1.2,33.0,57.9,nt,nt,nt,nt
C[C@@H]1CCCCO[C@H](CN(C)Cc2ccccc2)[C@H](C)CN([C@@H](C)CO)C(=O)c2cc(NC(=O)c3ccncc3)ccc2O1,-5.5,-14.1,84.1,nt,nt,nt,nt
C[C@H]1CCCCO[C@H](CN(C)C(=O)Nc2cccc3ccccc23)[C@@H](C)CN([C@@H](C)CO)C(=O)c2cc(NS(=O)(=O)c3ccccc3)ccc2O1,nt,-62.6,nt,nt,nt,nt,nt
C[C@H]1CCCCO[C@H](CN(C)C(=O)Nc2ccc3c(c2)OCO3)[C@@H](C)CN([C@@H](C)CO)C(=O)c2cc(NC(=O)Nc3ccc(F)cc3)ccc2O1,-2.8,-65.3,72.4,nt,nt,nt,nt
CCC(=O)Nc1ccc2c(c1)OC[C@@H](C)N(C(C)=O)C[C@H](C)[C@H](OC)CN(C)C2=O,-2.5,5.8,-28.2,nt,nt,nt,nt
C[C@@H]1CN([C@@H](C)CO)S(=O)(=O)c2ccc(C3=CCCC3)cc2O[C@@H]1CN(C)Cc1ccccc1,1.3,8.9,107.5*,?,68.4,32.6,105.6*
C[C@@H]1CN([C@@H](C)CO)S(=O)(=O)c2ccc(C#CC(C)(C)O)cc2O[C@H]1CN(C)C(=O)C1CC1,nt,27.7,101.7*,-30.6,-51.6,3.6,47.2*
COc1ccc(S(=O)(=O)N(C)C[C@H]2OCCCC[C@H](C)Oc3ccc(NC(=O)C4CCCCC4)cc3C(=O)N([C@@H](C)CO)C[C@@H]2C)cc1,7.1,?,106.0*,105.5*,79.4,-0.3,-26.4
COc1cccc(NC(=O)N(C)C[C@@H]2Oc3cc(C#CC4(O)CCCC4)ccc3S(=O)(=O)N([C@H](C)CO)C[C@@H]2C)c1,5.8,-14.9,nt,nt,nt,nt,nt
OC[C@H]1[C@@H](c2ccc(C#CC3(O)CCCC3)cc2)[C@H]2CN(Cc3ccncc3)CCCCN21,0.3,-0.3,4.9,nt,nt,nt,nt
O=S(=O)(N[C@@H]1CC[C@@H](CCn2cc(-c3cccc(F)c3)nn2)O[C@H]1CO)c1ccc(Cl)cc1,nt,-2.5,54.4,nt,nt,nt,nt
CN(C)C(=O)c1ccc(-c2ccc([C@@H]3[C@@H](CO)N(C(=O)C4CCCCC4)[C@H]3C#N)cc2)cc1,1.1,-30.8,89.1,nt,nt,nt,nt
CC(C)NC(=O)N(C)C[C@H]1Oc2ccc(NC(=O)CCCCCC(=O)Nc3ccccc3N)cc2CC(=O)N([C@H](C)CO)C[C@H]1C,-8.4,32.2,-1.1,nt,nt,nt,nt
CN(C)CC#Cc1ccc([C@@H]2[C@H]3CN(C(=O)Nc4cc(F)ccc4F)CCCCN3[C@H]2CO)cc1,5.7,7.2,117.0*,43.4,-30.1,?,103.3*
C[C@H]1CN([C@@H](C)CO)C(=O)CCCn2cc(nn2)CO[C@@H]1CN(C)Cc1cccc(C(F)(F)F)c1,nt,-26.1,3.1,nt,nt,nt,nt
C[C@H](CO)N1C[C@H](C)[C@H](CN(C)C(=O)NC2CCCCC2)Oc2c(NC(=O)c3cnccn3)cccc2C1=O,2.1,-6.1,22.0,nt,nt,nt,nt
C[C@@H]1CN([C@@H](C)CO)C(=O)c2cc(C#Cc3ccccn3)cnc2O[C@@H]1CN(C)Cc1cncnc1,-0.6,34.5,?,104.2*,27.9,13.7,-6.1
COc1ccc(-c2ccc3c(c2)[C@@H]2[C@@H](CCN2C(=O)Cc2ccccn2)[C@@H](CO)N3C)cc1,-8.9,-56.2,?,107.1*,84.1,-30.0,-11.9
CN(C)CC(=O)N1CCCCN2[C@@H](CO)[C@@H](c3ccc(-c4cccnc4)cc3)[C@@H]2C1,6.0,-59.1,?,?,29.5,3.0,-0.7
C[C@H]1CCCCO[C@@H](CN(C)C(=O)Nc2ccc(F)cc2)[C@@H](C)CN([C@@H](C)CO)C(=O)c2cc(NC(=O)Cc3ccccc3)ccc2O1,0.8,-58.9,113.2*,66.7,54.9,-25.3,1.6
C[C@@H]1CCCCO[C@@H](CN(C)Cc2ccccc2)[C@H](C)CN([C@H](C)CO)C(=O)c2cc(NC(=O)c3ccncc3)ccc2O1,nt,-40.9,?,60.8,38.5,-8.0,-7.1
C[C@H]1CCCCO[C@H](CN(C)Cc2ccncc2)[C@@H](C)CN([C@@H](C)CO)C(=O)c2cc(NC(=O)Cc3ccccc3)ccc2O1,-2.9,-3.3,80.6,nt,nt,nt,nt
CCCN1C[C@@H](C)[C@H](OC)CN(C)C(=O)c2ccc(NC(=O)c3cccc(F)c3)cc2OC[C@H]1C,nt,-87.2*,101.8*,103.7*,62.6,10.5,36.9*
COc1ccccc1-c1ccc([C@@H]2[C@H](C#N)N(C(=O)C3CC3)[C@H]2CO)cc1,9.3,10.8,101.8*,48.5,-3.3,13.3,46.9*
SMILES,C diff growth,Pf Dd2 inh,T cruzi growth-1,T cruzi growth-2,T cruzi growth-3,NIH3T3 tox,3T3 cytotox 2
CCCC#Cc1ccc2c(c1)O[C@H](CN(C)S(=O)(=O)c1cccc(OC)c1)[C@H](C)CN([C@H](C)CO)S2(=O)=O,15.0,-43.8,120.7*,103.5*,98.3*,33.1,24.9*
N#Cc1cccc(-c2ccc([C@H]3[C@H]4CN(C(=O)Nc5cccc(F)c5)CCCCN4[C@H]3CO)cc2)c1,9.5,-18.3,122.4*,109.9*,59.9,-5.9,-7.7
CCCNC(=O)N1CC2(C1)[C@H](c1ccccc1)[C@H](CO)N2C(=O)c1ccncc1,-1.0,24.8,nt,nt,nt,nt,nt
OC[C@@H]1[C@@H](c2ccc(C#CC3CC3)cc2)[C@@H]2CN(CCC(F)(F)F)CCCCN12,2.7,1.6,83.0,nt,nt,nt,nt
CO[C@@H]1CN(C)C(=O)c2ccc(NC(=O)c3cnccn3)cc2OC[C@H](C)N(C(C)=O)C[C@@H]1C,0.9,11.4,nt,nt,nt,nt,nt
Cc1noc(C)c1NC(=O)Nc1ccc2c(c1)C(=O)N([C@@H](C)CO)C[C@@H](C)[C@H](CN(C)C(=O)CCCN(C)C)OCCCC[C@H](C)O2,-7.5,61.7,28.5,nt,nt,nt,nt
COc1cccc(C(=O)Nc2ccc3c(c2)OC[C@H](C)N(CCc2ccccc2)C[C@@H](C)[C@H](OC)CN(C)C3=O)c1,nt,-25.1,108.2*,101.3*,70.7,7.8,10.1
CCNC(=O)C[C@@H]1CC[C@H]2[C@@H](COc3ccc(NC(=O)Nc4ccccc4Cl)cc3C(=O)N2C)O1,0.6,-3.4,10.8,nt,nt,nt,nt
C[C@@H]1CCCCO[C@@H](CN(C)S(=O)(=O)c2ccc(Cl)cc2)[C@@H](C)CN([C@@H](C)CO)C(=O)c2cc(NC(=O)C3CCCCC3)ccc2O1,1.3,-80.9*,108.3*,108.5*,90.0,6.0,?
COCC#Cc1ccc2c(c1)O[C@@H](CN(C)S(=O)(=O)c1cccc(F)c1)[C@H](C)CN([C@H](C)CO)S2(=O)=O,-0.6,-68.9,29.0,nt,nt,nt,nt

# Bioassay records deposited in PubChem by Broad Institute.
